Results as given in PubChem BioAssay (NCATS).
Inconclusive results are not listed. The source made the active and inactive calls. Calls come from the whole dose curve; as a rule, active = well fitted inhibition curve with a large enough effect; inconclusive = small, poorly fitted or top-dose-only effect; inactive = flat fitted curve, though single readings scatter.

Tests used:
CRL-7250 = normal cell line; assay: Cytotoxic Profiling of Annotated Libraries Using Quantitative High-Throughput Screening (AID 1296008); settings: Five cell lines viability, CellTiter-Glo ATP luminescence, 48-72 h; max response: stronger effect = lower value
Procedure, shortened: (§1)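 Compounds were pin-transferred onto cells and incubated 48 or 72 hr at 37 degree Celsius, 95% humidity. CellTiter-Glo was added, plates sat 10 min at room temperature, then ATP-coupled luminescence was imaged as the viability read-out.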

HEK293 = assay: as above; settings: Five cell lines viability, CellTiter-Glo ATP luminescence, 48-72 h; max response: stronger effect = lower value
Procedure, shortened: as §1

HaCat = assay: as above; settings: Five cell lines viability, CellTiter-Glo ATP luminescence, 48-72 h; max response: stronger effect = lower value
Procedure, shortened: as §1

KB-3-1 = assay: as above; settings: Five cell lines viability, CellTiter-Glo ATP luminescence, 48-72 h; max response: stronger effect = lower value
Procedure, shortened: as §1

NIH3T3 = assay: as above; settings: Five cell lines viability, CellTiter-Glo ATP luminescence, 48-72 h; max response: stronger effect = lower value
Procedure, shortened: as §1

MCC-13 = assay: qHTS assay to identify novel small-molecules to repurpose for Merkel cell carcinoma treatment (AID 1296009); settings: MCC and control cell lines, CellTiter-Glo viability, 72 h; series mostly up to 46 µM
Procedure, shortened: (§2)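 qHTS format: cells treated with library compounds in DMSO across 8 (NPC) or 11 (MIPE) concentrations. Readout after 72 hr at 37 degree celsius was CellTiter-Glo luminescence.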

MCC-26 = assay: as above; settings: MCC and control cell lines, CellTiter-Glo viability, 72 h; series mostly up to 46 µM
Procedure, shortened: as §2
% is set by controls: 0 for no effect and ±100 for the full control effect; potency is the fitted concentration of half-maximal effect.
Note: nearly all actives have a fitted effect of over 60% in size.

COc1ccc(Nc2nccc(NCCO)n2)cc1
inactive: max response (CRL-7250) 1.05% | max response (HEK293) -0.619% | max response (HaCat) 0.234% | max response (KB-3-1) -27.2% | max response (NIH3T3) 1.01% | Potency (MCC-13) | Potency (MCC-26)

CC(=O)OC[C@@H]1O[C@@H](n2ccc(=O)[nH]c2=O)[C@H](OC(C)=O)[C@H]1OC(C)=O
inactive: max response (CRL-7250) -3.38% | max response (HEK293) -0.274% | max response (HaCat) -10.5% | max response (KB-3-1) -0.144% | max response (NIH3T3) -12.5% | Potency (MCC-13) | Potency (MCC-26)

COc1ccnc2[nH]cc(C(=O)C(=O)N3CCN(C(=O)c4ccccc4)C[C@@H]3C)c12
inactive: max response (CRL-7250) -9.05% | max response (HEK293) -2.26% | max response (HaCat) -2.32% | max response (KB-3-1) 3.92% | max response (NIH3T3) -11.5% | Potency (MCC-13) | Potency (MCC-26)

C[C@H](NCc1ccc2c(c1)nc(NC(=O)c1ccc(-c3cn[nH]c3)s1)n2CCc1ccccc1)C(C)(C)C
active: Potency (CRL-7250) 1870 nM | Potency (HEK293) 935 nM | Potency (HaCat) 2960 nM | Potency (KB-3-1) 1050 nM | Potency (NIH3T3) 2640 nM | Potency (MCC-13) 10500 nM | Potency (MCC-26) 10500 nM

CON=C(C(=O)N[C@@H]1C(=O)N2C(C(=O)O)=C(Cn3ccc(=N)n3CCO)CS[C@H]12)c1csc(N)n1
inactive: max response (CRL-7250) -8.38% | max response (HEK293) -24.1% | max response (HaCat) 4.51% | outcome (KB-3-1) | max response (NIH3T3) 1.39% | Potency (MCC-13) | Potency (MCC-26)

COc1cc([C@@H]2c3cc4c(cc3[C@H](O)[C@H]3COC(=O)[C@@H]23)OCO4)cc(OC)c1OC
inactive: max response (HaCat) 4.88%
active: Potency (CRL-7250) 296 nM | Potency (HEK293) 132 nM | Potency (KB-3-1) 235 nM | Potency (NIH3T3) 187 nM | Potency (MCC-13) 662 nM

CC(=O)N[C@H]1[C@@H]([C@H](O)[C@H](O)CO)OC(C(=O)O)=C[C@@H]1N=C(N)N
inactive: max response (CRL-7250) -3% | max response (HEK293) 2.95% | max response (HaCat) -9.9% | outcome (KB-3-1) | max response (NIH3T3) 3.71% | Potency (MCC-13) | Potency (MCC-26)

N#CNC(=NCCCCCCOc1ccc(Cl)cc1)Nc1ccncc1
inactive: max response (CRL-7250) -103% | max response (HEK293) -111%
active: Potency (HaCat) 20.9 nM | Potency (KB-3-1) 3.7 nM | Potency (NIH3T3) 296 nM | Potency (MCC-13) 37.2 nM | Potency (MCC-26) 14.8 nM

C=C1CCC2[C@](C)(CO)C(O)CC[C@]2(C)C1CC=C1C(=O)OCC1O (stereo partly drawn)
inactive: max response (CRL-7250) -1.23% | max response (HEK293) -3.28% | max response (HaCat) -3.92% | max response (KB-3-1) 8.99% | max response (NIH3T3) 3.77% | Potency (MCC-13) | Potency (MCC-26)

COc1cc(C(C)C)c(Oc2cnc(NC(CO)CO)nc2N)cc1I
inactive: max response (CRL-7250) 3.93% | max response (HEK293) -7.36% | max response (HaCat) -12.7% | max response (KB-3-1) -2.87% | max response (NIH3T3) 1.73% | Potency (MCC-13) | Potency (MCC-26)

CCC[C@H]1C[C@H](C(=O)N[C@@H]([C@@H]2O[C@@H](SC)[C@@H](O)[C@@H](O)[C@@H]2O)[C@H](C)Cl)N(C)C1
inactive: max response (CRL-7250) -6.31% | max response (HEK293) -2.02% | max response (HaCat) -10.7% | max response (KB-3-1) 0.31% | max response (NIH3T3) -6.56% | Potency (MCC-13) | Potency (MCC-26)

CC(C)N(CC[C@H](c1ccccc1)c1cc(CO)ccc1O)C(C)C
inactive: outcome (CRL-7250) | max response (HEK293) 0.962% | max response (HaCat) -1.81% | outcome (KB-3-1) | outcome (NIH3T3) | Potency (MCC-13) | Potency (MCC-26)
